Shown are actives, neighbours in structure and some others; about 4.2% of the full set was active somewhere.
tim10-1 inh: growth inhibitors of tim10-1 mutant yeast | actives 2.2% (n = 330,000) | inhibition, % at 20 µM | S. cerevisiae tim10-1 ts strain growth, BacTiter-Glo, 24 h;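 active = inhibition of at least 40%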;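 note: mutant grown at 25 °C; 0% = DMSO wells with yeast and 100% = wells holding no yeast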
NLRP3 yeast inh: inhibitors of NALP3 inflammasome in yeast; inhibition, % at 10 µM; actives 0.39% (n = 330,000); Yeast reconstituted NLRP3/ASC/caspase-1, beta-gal luminescence, 24 h; AID 2825;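 active = inhibition of 50% or more; inactive = inhibition below 50%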;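 note: plate controls were induced DMSO wells for no effect and uninduced yeast grown without galactose for full effect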
tim23-1 inh: inhibits growth of tim23-1 mutant yeast; S. cerevisiae tim23-1 growth, BacTiter-Glo luminescence, 24 h; inhibition, % at 20 µM; actives 1.3% (n = 330,000); AID 463212;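 active = growth inhibition of the mutant yeast at or above 50%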;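 note: temperature-sensitive mutant grown at 25 °C; plate controls were DMSO-treated mutant yeast for no effect and medium wells lacking yeast for full effect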
TIM10 inh: inhibits growth of TIM10 yeast strain; inhibition, % at 10 µM; actives 1.4% (n = 330,000); S. cerevisiae TIM10 strain growth, BacTiter-Glo luminescence, 24 h;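 active = inhibition of 40% or more at the single tested concentration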;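 note: wild-type TIM10 isogenic control strain grown at permissive 25 °C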
NALP1 inh: inhibitors of NALP1 inflammasome in yeast. S. cerevisiae NALP1/ASC/caspase-1 growth, X-gal OD620, 72 h. inhibition, % at 10 µM. actives 0.61% (n = 280,000). AID 2071; in the data active = inhibition mostly above about 24%, no sharp cut-off; inactive = mostly below about 32%
V-ATPase pHluor: regulators of yeast V-ATPase proton transport | S. cerevisiae, pHLuorin cytosolic pH fluorescence | response, % at 10 µM | actives 0.37% (n = 350,000) | AID 504577; in the data active = response mostly above about 7.3%, no sharp cut-off; inactive = mostly below about 5.4%; note: actives read high
NALP3 confirm: NALP3 inhibition confirmation in yeast; shares compounds with NLRP3 yeast inh; yeast expressing human NALP3, luminescence; inhibition, % at 10 µM; actives 81% (n = 1,300); AID 435006; in the data active = inhibition above about 48%
Casp1-ASC yeast: counter-screen for NALP3 inhibitors: yeast caspase-1-ASC. shares compounds with NLRP3 yeast inh. actives 66% (n = 1,000). yeast expressing Caspase-1-ASC, luminescence counter screen. inhibition, % at 10 µM
NALP3 retest: confirmation retest of NALP3 inhibitors in yeast; shares compounds with NLRP3 yeast inh; yeast expressing human NALP3, luminescence read-out; inhibition, % at 10 µM; actives 53% (n = 1,000); AID 488794
tim10-1 confirm: confirmation of tim10-1 mutant yeast growth inhibitors | S. cerevisiae tim10-1 ts strain growth, BacTiter-Glo, 24 h | actives 56% (n = 7,400) | inhibition, % at 20 µM | shares compounds with tim10-1 inh;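 active = inhibition of yeast growth at or above a set limit in either of two repeat tests at 20 µM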;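 note: tim10-1 mutant grown at permissive 25 °C to find synthetic lethal compounds; 0% = DMSO yeast wells and 100% = medium wells without yeast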
TIM10 conf: TIM10 yeast growth inhibition, confirmed. actives 63% (n = 4,600). inhibition, % at 10 µM. S. cerevisiae tim10 strain growth, BacTiter-Glo luminescence, 24 h. AID 463215. shares compounds with TIM10 inh;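 active = inhibition of yeast growth at or above a set limit in either of two replicates at 10 µM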;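 note: this counterscreen used the strain with wild-type TIM10; 0% = yeast with DMSO and 100% = medium wells lacking yeast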
tim23-1 confirm: tim23-1 yeast growth inhibition, confirmed. shares compounds with tim23-1 inh. S. cerevisiae tim23-1 growth, BacTiter-Glo luminescence, 24 h. inhibition, % at 20 µM. actives 83% (n = 4,400);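 active = inhibition above about 39% in either of two replicate wells at 20 µM, limit read from the data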;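 note: temperature-sensitive tim23-1 mutant grown at 25 °C; 0% = DMSO wells with yeast and 100% = medium wells without yeast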
V-ATPase pH SP: modulates yeast V-ATPase proton transport; shares compounds with V-ATPase pHluor; S. cerevisiae pHLuorin cytosolic pH; response, % at 10 µM; actives 2% (n = 980); in the data active = response above about 24%;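 note: plate controls were vehicle wells for no effect and positive control wells for full effect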
Numbers without * were called inactive; x = no result given; ! = a repeat was not active. Cut-off read from the data, not from the text of the source, unless noted: active = inhibition above about 50%; inactive = the rest.

SMILES | tim10-1 inh | NLRP3 yeast inh | tim23-1 inh | TIM10 inh | NALP1 inh | V-ATPase pHluor | NALP3 confirm | Casp1-ASC yeast | NALP3 retest | tim23-1 confirm | others
CCCCCCCCCCCCCCCCn1cc[n+](C)c1 | 93* | 61* | 55* | 67*! | 94*! | 6 | 72* | x | x | 63* | tim10-1 confirm=53*;TIM10 conf=58*
CCN(CC)c1ccc2nc3ccc(N)cc3[n+](-c3ccccc3)c2c1 | 57* | 51* | 59* | 36 | x | -6 | 51* | 39 | 52* | 57* | tim10-1 confirm=43*
O=C(CSC1=NCCS1)Nc1ccc(F)cc1 | 6 | 5 | -1 | 7 | -3 | 0 | x | x | x | x | V-ATPase pH SP=-1
C/C(=N\NC(=O)CNc1cccc(C(F)(F)F)c1)c1ccc(Br)cc1 | 27 | 11 | 12 | 12 | -9 | 1 | x | x | x | x
Cc1ccc(SCCCCN2C(=O)NC(C)(C)C2=O)cc1 | 22 | 7 | 21 | 18 | 2 | 0 | x | x | x | x
OCCCNc1ncnc2scc(-c3ccc(Cl)cc3)c12 | 20 | -1 | 12 | 1 | 1 | 1 | x | x | x | x
CC(C)C(=O)Nc1cccc(COc2ccc(CN(CCc3ccccc3)C(=O)OC(C)(C)C)cc2)c1 | x | x | x | x | x | -1 | x | x | x | x
CCOc1ccc(S(=O)(=O)N(CC)CC)cc1NC(=O)CSCc1c(C)noc1C | 24 | 18 | 19 | 9 | x | -4 | x | x | x | x
CN(C(=O)C1CCCO1)C1CCS(=O)(=O)C1 (configuration not stated) | -5 | 11 | 7 | -5 | x | 4 | x | x | x | x
Oc1c(Cl)cc(Cl)cc1CNc1ccccn1 | 4 | 52* | 52* | 10 | 18 | -2 | 67* | 41 | 39 | 49*
Cc1ccc(NN2C(=O)C=C(c3ccc(Cl)cc3)C2=O)cc1 | 31 | 95* | 68* | 73* | 7 | 8 | 47 | x | x | 20 | TIM10 conf=59*
CCCCNC(=NCc1cccc(C(F)(F)F)c1)Nc1ccccc1 | -10 | 16 | 13 | 12 | -12 | 0 | x | x | x | x
O=C(Nc1ccc(NC(=O)c2cccs2)c(Cl)c1)c1cccs1 | 8 | 61* | 51* | 28 | 1 | 2 | 84* | 64* | 60* | 65*
O=C(c1ccccn1)c1conc1C(=O)c1ccc(Br)cc1 | 69* | 69* | 78* | 72* | 0 | 1 | 83* | 84* | 60* | 87* | tim10-1 confirm=73*;TIM10 conf=63*
Cc1cc(=O)oc2cc(OCC(=O)NC3CCCCC3)ccc12 | -17 | 18 | 2 | -3 | 8 | -4 | x | x | x | x
O=C(Oc1c(Cl)cc(Cl)c2cccnc12)c1ccco1 | 65* | 71* | 89* | 71* | 31 | 3 | 84* | x | x | 72* | tim10-1 confirm=48*;TIM10 conf=67*
COc1cccc(C(=O)c2ccncc2C(=O)O)c1OC | x | x | x | x | x | -1 | x | x | x | x
O=C(NC1CCCCC1)c1c(O)nc2sccn2c1=O | 15 | 58* | 67* | 5 | x | 12* | 74* | 34 | 42 | 47* | V-ATPase pH SP=28*
CC1(C)CC(=O)C=C(c2cccc(Cl)c2O)C1 | -1 | 71* | 59* | 17 | x | -1 | 65* | 75* | 62* | 53*
Brc1ccc(-n2cnc(-c3ccccc3)c2)cc1 | 10 | 52* | 55* | 35 | 7 | 1 | 77* | 36 | 51* | 51*
CCOC(=O)c1c(-c2ccccc2)csc1NC(=O)CSc1nnc(C)s1 | 22 | 21 | 25 | 20 | 30 | 1 | x | x | x | x
CNc1nc(N)c([N+](=O)[O-])c(Nc2cccc(Cl)c2)n1 | 55* | 60* | 59* | 62* | 6 | 2 | 66* | x | x | 64* | tim10-1 confirm=49*;TIM10 conf=66*
COc1ccc(/C(N)=N/OC(=O)CN(C)S(=O)(=O)c2ccccc2)cc1 | -9 | 27 | -7 | -17 | 16 | 2 | x | x | x | x
COc1ccc(N/C(C)=C/C(=O)c2ccccc2)cc1 | 1 | 28 | 15 | 4 | 37 | -1 | x | x | x | x
O=C(NC(Nc1nc2ccc([N+](=O)[O-])cc2s1)(C(F)(F)F)C(F)(F)F)c1ccccc1Cl | 78* | 74* | 71* | 66* | 105* | -2 | 94* | 87* | 94* | 86* | tim10-1 confirm=76*;TIM10 conf=68*
SMILES | tim10-1 inh | NLRP3 yeast inh | tim23-1 inh | TIM10 inh | NALP1 inh | V-ATPase pHluor | NALP3 confirm | Casp1-ASC yeast | NALP3 retest | tim23-1 confirm | others
Cn1c(=O)[nH]c(=O)c2c1[nH]c(=S)n2Cc1ccc(Cl)cc1 | -6 | 14 | 6 | 7 | -7 | 0 | x | x | x | x
O=S1(=O)C=C(Sc2nc3ccccc3s2)c2ccccc21 | 69* | 62* | 66* | 77* | 12 | x | 64* | 86* | 59* | 12 | tim10-1 confirm=65*;TIM10 conf=86*
COc1ccc(S(=O)(=O)Nc2noc3ccccc23)cc1OC | 15 | 5 | -3 | -3 | 14 | 3 | x | x | x | x
C[C@H](CO)N1C[C@H](C)[C@@H](CN(C)S(=O)(=O)c2ccccc2C#N)OCc2cn(nn2)CCCC1=O | x | x | x | x | x | 0 | x | x | x | x
CCN(CC)c1nc(C(N)=O)cc(-c2ccccc2)n1 | 63* | 53* | 67* | 48* | 24 | -5 | 41 | 65* | 47 | 74* | tim10-1 confirm=61*;TIM10 conf=15
O=C(N/N=C/C(Br)=C/c1ccccc1)c1cccs1 | 20 | 50* | 61* | 41* | 4 | 2 | 63* | x | x | 76* | TIM10 conf=28
O=c1cnn(-c2ccccc2)c(-c2ccccc2)c1 | 54* | 56* | 65* | 76* | 2 | 4 | 79* | 59* | 56* | 70* | tim10-1 confirm=62*;TIM10 conf=64*
CCN(CC)S(=O)(=O)c1ccc(/C=C/C(=O)O)cc1 | 14 | -3 | 13 | -10 | -14 | 2 | x | x | x | x
CC1C(=O)N2CCCc3cc(NC(=O)C(=O)NCCc4ccc(F)cc4)cc1c32 (configuration not stated) | 1 | 3 | -5 | 5 | x | 1 | x | x | x | x
